Records with an inconclusive call do not appear. The source made the active and inactive calls. The call rests on the fitted dose curve; in most records, active means well fitted curve in the direction sought with a large enough effect; inconclusive means small, poorly fitted or top-dose-only effect, or another doubt; inactive means no such curve, though single readings can be large; an effect the other way counts as inactive or inconclusive.
Columns and labels:
[1] = qHTS assay for measurement of the activity of small molecule inhibitors on Zika virus induced Caspase-3 activity in human iPSC derived neural progenitor cells (hNPCs) (AID 1224857); further: nearly all actives have a fitted effect of over 65% in size; further: potency means the concentration at half of the fitted maximal effect
Outline: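 Pretreat hNPCs with compound 1 h; infect ZIKV 2 FFU/cell; 6 h 37 C, 5% CO2; Caspase-Glo 3/7, 30 min RT; luminescence; normalize to no-virus and virus-only wells.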

[2] = qHTS assay for measurement of the activity of small molecule inhibitors on Zika virus induced Caspase-3 activity in human astrocytoma cells (AID 1224859)
Outline: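 Human SNB-19 astrocytoma cells in RPMI 1640 with 10% FBS receive compound one hour ahead of Zika virus at 2 FFU/cell. After 6 h infection, caspase-3/7 activity is detected by Caspase-Glo luminescence.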

[3] = qHTS Screen of the MIPE 4.0 Collection Against Ewings Sarcoma (RDES) (AID 1259252); further: nearly all actives have a fitted effect of over 35% in size; further: potency means the concentration at half of the fitted maximal effect
Outline: (§1)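 After a 4 h attachment period in RPMI/5% FBS, cells were pin-dosed with test compounds; DMSO served as negative and 9.2 uM bortezomib (final) as positive control. Luminescent CellTiter-Glo signal at 48 h defined viability.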

[4] = qHTS Screen of the MIPE 4.0 Collection Against Ewings Sarcoma (TC71) (AID 1259253); further: nearly all actives have a fitted effect of over 40% in size; further: potency means the concentration at half of the fitted maximal effect
Outline: as §1

[5] = qHTS Screen of the MIPE 4.0 Collection Against Ewings Sarcoma (EW8) (AID 1259255); further: nearly all actives have a fitted effect of over 35% in size; further: potency means the concentration at half of the fitted maximal effect
Outline: as §1

[6] = qHTS Screen of the MIPE 4.0 Collection Against Ewings Sarcoma (TC32) (AID 1259256); further: nearly all actives have a fitted effect of over 45% in size; further: potency means the concentration at half of the fitted maximal effect
Outline: as §1

[7] = qHTS assay to identify small molecule inhibitors of chordoma cells - UCH-1 (AID 1259355); further: nearly all actives have a fitted effect of over 55% in size
Outline: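 800 cells/well, overnight attach; compounds pinned at 15 concs, then auranofin/camptothecin/doxorubicin/rubitecan/topotecan combo added; 48hr 37 C, 5% CO2; CellTiter-Glo, 30min RT, luminescence.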

[8] = qHTS assay to identify small molecule inhibitors of chordoma cells - UCH-2 (AID 1259356); further: series mostly up to about 46 µM
[9] = Identifying Small Molecule Inhibitors of Pancreatic Cancer Stem Cells (A2780, Spheroid) (AID 1259357); conditions: Potency: A2780 spheroid viability; further: potency means the concentration at half of the fitted maximal effect;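 further: spheroids pre-formed over 14 days in stem cell medium on hydrogel; compound exposure lasted 48 h before the ATP luminescence read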
Outline: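 Viability is scored by CellTiter-Glo luminescence 48 h after dosing, expressed as percent activity against vehicle and no-cell references. Spheroid formats rely on cells cultured 14 days in stem cell media beforehand.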

[10] = Identifying Small Molecule Inhibitors of Pancreatic Cancer Stem Cells (SN12C, Adherent) (AID 1259358);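 further: cell survival measured after 48 h of compound exposure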; further: potency means the concentration at half of the fitted maximal effect
Outline: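 Adherent (2D) versus sphere (3D) formats; spheres generated 14 d in SCM beforehand. Compound transferred by pin tool after 4 h, 48 h incubation, CellTiter-Glo endpoint.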

Measured: Potency

CN1CCN(c2ccc3nc(-c4c(N)c5c(F)cccc5[nH]c4=O)[nH]c3c2)CC1
inactive: [1] | [2]
active: [3] 14.8 µM | [4] 11.8 µM | [5] 5.9 µM | [6] 14.8 µM

CNc1nccc(-c2cccnc2Oc2cc(C(=O)Nc3cccc(C(F)(F)F)c3)ccc2C)n1
inactive: [1] | [2]
active: [3] 4.18 µM | [4] 16.6 µM | [5] 18.7 µM | [6] 16.6 µM

CC(C)(C)NC(=O)[C@H]1CN(Cc2cccnc2)CCN1C[C@@H](O)C[C@@H](Cc1ccccc1)C(=O)N[C@H]1c2ccccc2C[C@H]1O
inactive: [1] | [2] | [7] | [8]
active: [3] 1.05 µM | [4] 1.18 µM | [5] 4.18 µM | [6] 1.32 µM

Clc1cccc(-c2nnnn2Cc2cccnc2)c1Cl
inactive: [1] | [2] | [3] | [4] | [5] | [6]

COc1ccc(F)c(F)c1C(=O)c1cnc(NC2CCN(S(C)(=O)=O)CC2)nc1N
inactive: [1] | [2]
active: [3] 2.64 µM | [4] 1.18 µM | [5] 3.72 µM | [6] 2.35 µM

CN(C)CC(C)(C)CNc1nn2c(-c3ccccc3)nnc2cc1C1CCC1
active: [3] 0.418 µM | [4] 1.05 µM | [5] 0.469 µM | [6] 0.469 µM
inactive: [1] | [2]

CC(C)(C)c1cc(C(C)(C)C)c(NC(=O)c2c[nH]c3ccccc3c2=O)cc1O
inactive: [1] | [2] | [3] | [4] | [5] | [6]

Cc1c(Cn2c(C)nc3c(C(=O)O)cc(N4CCOCC4)cc32)cccc1C(F)(F)F
inactive: [1] | [2]
active: [3] 14.8 µM | [4] 10.5 µM | [5] 11.8 µM | [6] 14.8 µM

CNC(=O)CN1CCC(Oc2cc3c(Nc4cccc(Cl)c4F)ncnc3cc2OC)CC1
active: [3] 0.0148 µM | [4] 0.0526 µM | [5] 0.105 µM | [6] 0.0526 µM
inactive: [1] | [2]

CC=CC1=C(C(=O)O)N2C(=O)[C@H](NC(=O)[C@H](N)c3ccc(O)cc3)[C@@H]2SC1
not listed: [9] | [10]
inactive: all other assays above

Cc1ccc2nc(NC(=O)CSc3nc4c(c(=O)n3-c3ccccc3)SCC4)sc2c1
inactive: [1] | [2]
active: [3] 18.7 µM | [4] 20.9 µM | [5] 16.6 µM | [6] 16.6 µM

O=C(c1cncc(Br)c1)N1CCC(N2CCCC2)CC1
inactive: [1] | [2] | [3] | [4] | [5] | [6]

CC1(O)CC(c2nc(-c3ccc4ccc(-c5ccccc5)nc4c3)c3c(N)nccn23)C1 (stereo unspecified)
active: [3] 20.9 µM | [4] 5.9 µM | [5] 13.2 µM | [6] 0.0743 µM
inactive: [1] | [2]

CC[C@H]1CN2CCc3cc(OC)c(OC)cc3[C@H]2C[C@@H]1C[C@@H]1NCCc2cc(OC)c(OC)cc21
active: [3] 0.0935 µM | [4] 0.059 µM | [5] 0.0662 µM | [6] 0.0743 µM
inactive: [1] | [2] | [8]

Cc1cn2cc(C(=O)N(C)CCO)cc(N[C@@H]3CCOc4cccc(C)c43)c2n1
inactive: [1] | [2] | [3] | [4] | [5] | [6]

O=C(O)Cn1nnc(-c2cc(N3CCC(Oc4cc(F)ccc4Br)CC3)no2)n1
inactive: [1] | [2] | [3] | [4] | [5] | [6]

CN1c2cc(O)c(N=NC(N)=O)cc2CC1S(=O)(=O)O (stereo unspecified)
not listed: [9] | [10]
inactive: all other assays above

CC1COC2(CCN(c3nc(=O)c4cc(C(F)(F)F)cc([N+](=O)[O-])c4s3)CC2)O1 (stereo unspecified)
inactive: [1] | [2] | [3] | [4] | [5] | [6]

COc1ccc(-c2cc3c(C)nc(N)nc3n(C3CCC(OCCO)CC3)c2=O)cn1 (stereo unspecified)
active: [3] 0.118 µM | [4] 0.0743 µM | [5] 0.0662 µM | [6] 0.0264 µM
inactive: [1] | [2]

O=C(Nc1nc2cccc(-c3ccc(CN4CCS(=O)(=O)CC4)cc3)n2n1)C1CC1
active: [3] 16.6 µM | [4] 9.35 µM | [5] 9.35 µM | [6] 8.33 µM
inactive: [1] | [2]

Cc1nc2ccc(CN(C)c3ccc(C(=O)N[C@@H](CCC(=O)O)C(=O)O)s3)cc2c(=O)[nH]1
inactive: [1] | [2] | [7] | [8]
active: [3] 0.0166 µM | [4] 0.0209 µM | [5] 0.0264 µM | [6] 0.0332 µM

CN1CCN(Cc2ccc(NC(=O)Nc3ccc(Oc4cc(NC(=O)C5CC5)ncn4)cc3)cc2C(F)(F)F)CC1
inactive: [1] | [2]
active: [3] 0.372 µM | [4] 0.132 µM | [5] 0.372 µM | [6] 0.296 µM

CCC(=C(c1ccccc1)c1ccc(OCCN(C)C)cc1)c1ccccc1
inactive: [1] | [2]
active: [3] 26.4 µM | [4] 16.6 µM | [5] 20.9 µM | [6] 16.6 µM

Cn1c(CNc2ccc(C(=N)N)cc2)nc2cc(C(=O)N(CCC(=O)O)c3ccccn3)ccc21
inactive: [1] | [2] | [3] | [4] | [5] | [6]

CC(=O)OCC(=O)[C@@]1(O)[C@H](C)C[C@H]2[C@@H]3C=C(C)C4=Cc5c(cnn5-c5ccccc5)C[C@]4(C)[C@@H]3[C@@H](O)C[C@@]21C
inactive: [1] | [2] | [9] | [10]
active: [3] 6.62 µM | [4] 6.62 µM | [5] 7.43 µM | [6] 5.9 µM

CC(=O)Nc1sc2c(c1-c1nc3ccccc3s1)CNC2
inactive: [1] | [2] | [10]
active: [3] 16.6 µM | [4] 14.8 µM | [5] 16.6 µM | [6] 13.2 µM

N#Cc1c(O)c2c(-c3ccc(-c4ccccc4O)cc3)csc2[nH]c1=O
inactive: [1] | [2] | [10]
active: [3] 14.8 µM | [4] 18.7 µM | [5] 20.9 µM | [6] 23.5 µM

O=C(NCCS(=O)(=O)c1ccc(C(F)(F)F)cn1)c1ccc(Cl)cc1
not listed: [7] | [8] | [9]
inactive: all other assays above

Cc1cn(-c2cc(NC(=O)c3ccc(C)c(Nc4nccc(-c5cccnc5)n4)c3)cc(C(F)(F)F)c2)cn1
not listed: [7] | [8] | [9]
inactive: all other assays above

Cc1ccc(C(N)=O)cc1Nc1nccc(-c2cn(C(C)C)c3cnccc23)n1
active: [3] 14.8 µM | [4] 8.33 µM | [5] 18.7 µM | [6] 16.6 µM
inactive: [1] | [2] | [10]

C1=CCOCc2cc(ccc2OCCN2CCCC2)Nc2nccc(n2)-c2cccc(c2)OCC1
inactive: [1] | [2]
active: [3] 5.9 µM | [4] 4.69 µM | [5] 6.62 µM | [6] 7.43 µM | [9] 3.32 µM | [10] 5.26 µM

C=CC(=O)Nc1cc2c(Nc3ccc(F)c(Cl)c3)ncnc2cc1OCCCN1CCOCC1
active: [3] 20.9 µM | [4] 14.8 µM | [5] 16.6 µM | [6] 14.8 µM | [9] 23.5 µM | [10] 23.5 µM
inactive: [1] | [2]

CC1=C(CO)C(=O)O[C@@H]([C@@H](C)[C@H]2CC[C@H]3[C@@H]4C[C@H]5O[C@]56[C@@H](O)C=CC(=O)[C@]6(C)[C@@H]4CC[C@]23C)C1
active: [1] 9.35 µM | [3] 0.526 µM | [4] 0.526 µM | [5] 0.264 µM | [6] 0.209 µM | [9] 0.935 µM | [10] 5.26 µM
inactive: [2]

COc1cc2c(Oc3ccc(-c4cnc(Nc5ccc(F)cc5)n(C)c4=O)cc3F)ccnc2cc1OCCCN1CCOCC1
active: [3] 20.9 µM | [4] 20.9 µM | [5] 18.7 µM | [6] 11.8 µM | [10] 5.9 µM
inactive: [1] | [2]

C[C@@]12O[C@@H](C[C@]1(O)CO)n1c3ccccc3c3c4c(c5c6ccccc6n2c5c31)CNC4=O
active: [3] 1.18 µM | [4] 0.59 µM | [5] 0.296 µM | [6] 0.332 µM | [9] 23.5 µM
inactive: [1] | [2]

Cc1ccc(C(=O)Nc2ccc(CN3CCN(C)CC3)c(C(F)(F)F)c2)cc1C#Cc1cnc2cccnn12
inactive: [1] | [2]
active: [3] 5.26 µM | [4] 4.69 µM | [5] 5.9 µM | [6] 5.9 µM | [9] 14.8 µM | [10] 16.6 µM

CC(=O)OCCN1C(=O)c2c(C)nc3ccc(S(=O)(=O)N4CCOCC4)cc3c2C1=O
not listed: [7] | [8]
inactive: all other assays above

COc1cc2ncn(-c3cc(OCc4ccccc4C(F)(F)F)c(C(N)=O)s3)c2cc1OC
active: [3] 4.18 µM | [4] 1.48 µM | [5] 1.32 µM | [6] 1.32 µM | [10] 1.05 µM
inactive: [1] | [2]

COc1cccc2nc(-c3cccs3)nc(NN3C(=O)C=C(C)C3=O)c12
active: [3] 2.96 µM | [4] 0.743 µM | [5] 0.469 µM | [6] 1.87 µM | [9] 0.662 µM
inactive: [1] | [2]

O=C(Nc1cc(C(F)(F)F)cc(C(F)(F)F)c1)c1cc(Cl)ccc1O
inactive: [1] | [2]
active: [3] 1.18 µM | [4] 1.05 µM | [5] 2.35 µM | [6] 1.18 µM | [9] 0.526 µM

Source: PubChem BioAssay (NCATS)
